Laboratory results from the supplement of paper PMC6555819.

tested on: VDR:RXRa (NR concentration 270 nM, RXRa partner concentration 90 nM); assay: PBM binding z-score (relative to random genomic background probes); higher = stronger binding; sequences stand for … in GC…GCGATTGACAGCGTAGAATGAAGG
Protocol: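 Protein-binding microarray (Agilent 4x180K custom design, double-stranded 60-nt probes: 5' GC cap, 34-nt variable region, 24-nt constant primer region; full probe sequence given). Purified or IVT nuclear receptor:RXRα heterodimers (3:1 NR:RXRα, mostly 270:90 nM) or homodimers were incubated for 1 h in PBS with 2% milk and no ligand, then detected with Alexa488 antibodies. Fluorescence from o1-orientation probes (~5 replicates averaged) was converted to z-scores against 500 random hg19 background probes. Variable regions are seed direct-repeat (DR0–DR5) sites, all their single-nucleotide variants and half-site ablations.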

Row | Sequence | PBM binding z-score
1 | AGAATGAGGTTACCAAAGATCAGGCAAACGCTTG | 1.36
2 | CGAACTAGGTCACAGAGGTCAAAGTCCGTGCGTA | 8.3
3 | AGTCAAAGTTAATCTAGGTAACGTAAGATATGCT | -0.0868
4 | ACTTACGGGTCAACGTGGTTATAGCACGCGTATA | 4.96
5 | TAGCCTAGGTCATTGGGACAGTATAGTACGCATC | 2.35
6 | CGTCAAAGTTCAGGGTAACGTAACAGAAAGCAGC | 2.8
7 | CAGCCTAGGTCAGGGCCAGTATCGGAGGAACGTT | -0.0138
8 | ATCTCTAGGTGAAGTTCAGTGAAAGATCGATAGA | 0.563
9 | CCAGACAAGTGAAAGGTAACTCAGTCTGGTACGC | 0.274
10 | CGTCAAAGTTCAACTACGGTAACGTAAAGCACGC | 4.19
11 | ACAGACAGGTGATAAAGGTAACTCAGGCTATCAT | 0.455
12 | CAAACTAGTTCACGAAAGGTCAAAGTCGAATGAC | 6.33
13 | CCAACTGGGCCAAGGTCATTGATCAGTCAAAGCA | 3.1
14 | TCGAGCAGGTTAGGGGCATTCAGAATGGCGTCGA | 0.187
15 | AGCGAAAGGTCGACGAGGTGAGTATACACCGTTT | 5.23
16 | CAAACTAGGTCACCGGAAGGTCACAGTCCGCATG | 5.64
17 | CGAACTAGGTCAAGCACAGTGAATCTCCGCACGC | 1.43
18 | AGTCAAAGTTCACTAGGAAACGTAAGATTCAGCT | 3.48
19 | CGTCCAAGGTCATAGGAGGTCAGTGATGACAGAT | 6.43
20 | CCTATTAGTTGAACATAAGGGCAACCGAAGCTCG | 0.603

Row | Sequence | PBM binding z-score
21 | ACTTACAGGTCAACGAGGTTATAGCACGCGTATA | 7.66
22 | CTGGAAAGGTCGGTTGAGGTGAGTATACGGATAA | 2.15
23 | TCTTGTAGATCAACAGGAGGTTAAGAAAGATCGA | 0.453
24 | ATCGCAAGGTCGAGGTGAGTATAGAGAAAGGGAA | 1.43
25 | ATACCAAGGTGATCGTGAGGGCGTTGATACTAAC | 1.42
26 | AATACAGGGCCATCGTAGGCCAGAGTACGCACAG | -0.126
27 | ACTTACGTGTCAACGAGGTTATAGCACGCGTATA | 5.46
28 | ATCTCTAGGTAAAAGTGCAGTGAATCCCGAGGAT | 0.00627
29 | GTTCCAAGGTGAATAGGTCGTTGATGAGTAGGCG | 1.08
30 | TAGCCTGGGTCAGATCGGGCCAGTATACGCTATA | 0.452
31 | CCTCGGAGGACAGCAGGAGGTCAGAGCTGCCAGA | 1.09
32 | CCTAACGGGTCACTCCAGGTTATAGCATCGGAGT | 3.7
33 | ATATGTAGGTTACATCCGGGTCATTCAAGCTATG | 4.17
34 | CCTTTCGGGTCACTGACAGGTTATAGCATTTGGA | 3.86
35 | TTACCAAGGTGATGGTCGTTGATCCCTCTGTAGA | -0.193
36 | CCTACTGGGCCATGGTCATTGATCAGTCAAAGCA | -0.434
37 | CAGCCTAGGTCAGGGCCAGTATAGGAGGAACGTT | 0.31
38 | CAAACTAGGTCACAGAGATCAAAGTCCGTGCGTA | 4.39
39 | GTACCAAGGTGAATATGTCGTTGATGAGTAGGCG | -0.0532
40 | ATCTCTGGGTAAAGATAGTTCAGTGAATGCAAAT | 0.896
